The source made the active and inactive calls. Entries that show only a call come without a potency. The call rests on the fitted dose curve.
Each compound was assayed against Estrogen receptor (Homo sapiens) (UniProt P03372) (assay: qHTS assay to identify small molecule agonists of the estrogen receptor alpha (ER-alpha) signaling pathway in the presence of an antagonist (AID 1259383; further: top concentration of the series differs between compounds; nearly all actives have a fitted effect of over 15% in size)). Conditions: VM7Luc4E2 cells, ERE-luciferase, +ICI-182,780, 22 h; series mostly up to 92.4 µM.
Excerpt: National Center for Advancing Translational Sciences [NCATS] NIH Chemical Genomics Center [NCGC] U.S. Environmental Protection Agency [EPA] National Institutes of Environmental Health Sciences [NIEHS] National Toxicology Program [NTP] Assay overview: Estrogen receptor (ER), a member of nuclear hormone receptor plays an important role in development, metabolic homeostasis and reproduction. Two subtypes of ER, ER-alpha and ER-beta, have similar expression patterns with some uniqueness in both types. Endocrine disrupting chemicals (EDCs) and their interactions with steroid hormone receptors like ER causes disruption of normal endocrine function. Therefore, it is important to understand the effect of environmental chemicals in ER signaling pathway. For identifying ER agonists, VM7Luc4E2 cell line has been used in the current assay. VM7Luc4E2 cell line (provided by Denison MS, University of California) endogenously expresses full-length ER-alpha and is stably transfected with a plasmid containing four estrogen responsive elements (ERE) upstream of a luciferase reporter gene. This current screening for measuring luciferase reporter gene activity using VM7Luc4E2 cells against Tox21 10K library collection is a confirmation study on agonist mode screening in presence of ER-antagonist (ICI-182,780) at 10.0nM final concentration.
Assay Protocol Summary: VM7Luc4E2 cells were cultured in phenol red free assay medium containing 10% charcoal stripped FBS for 5 days prior to the assay. The cells were dispensed at 4,000 cells in 4uL of assay medium per well into white wall/solid-bottom 1536-well plates (Corning Life Sciences, Corning, NY) using a Multidrop Combi (Thermo Fisher Scientific Inc., Waltham, MA) dispenser. After the assay plates were incubated at 37C and 5% CO2 for 24hr, 1uL of 10.0nM (final concentration) ICI-182,780 or assay buffer was added using two separate tips of Flying Reagent Dispenser (FRD, Aurora Discovery, San Diego, CA). Then 23nL of compounds dissolved in DMSO at 15 concentrations and positive controls or DMSO only was transferred to the assay plates by a Pintool station (Wako, San Diego, CA). The assay plates were incubated at 37C and 5% CO2 for 22hr. For luciferase read, 4uL/well ONE-Glo reagent (Promega Corporation, Madison, WI) was added to each well using FRD and after 30min incubation at room temperature, luminescence signal was measured on ViewLux plate reader (PerkinElmer, Shelton, CT).

Estrogen receptor (Homo sapiens), sequence (P03372 whole entry, looked up): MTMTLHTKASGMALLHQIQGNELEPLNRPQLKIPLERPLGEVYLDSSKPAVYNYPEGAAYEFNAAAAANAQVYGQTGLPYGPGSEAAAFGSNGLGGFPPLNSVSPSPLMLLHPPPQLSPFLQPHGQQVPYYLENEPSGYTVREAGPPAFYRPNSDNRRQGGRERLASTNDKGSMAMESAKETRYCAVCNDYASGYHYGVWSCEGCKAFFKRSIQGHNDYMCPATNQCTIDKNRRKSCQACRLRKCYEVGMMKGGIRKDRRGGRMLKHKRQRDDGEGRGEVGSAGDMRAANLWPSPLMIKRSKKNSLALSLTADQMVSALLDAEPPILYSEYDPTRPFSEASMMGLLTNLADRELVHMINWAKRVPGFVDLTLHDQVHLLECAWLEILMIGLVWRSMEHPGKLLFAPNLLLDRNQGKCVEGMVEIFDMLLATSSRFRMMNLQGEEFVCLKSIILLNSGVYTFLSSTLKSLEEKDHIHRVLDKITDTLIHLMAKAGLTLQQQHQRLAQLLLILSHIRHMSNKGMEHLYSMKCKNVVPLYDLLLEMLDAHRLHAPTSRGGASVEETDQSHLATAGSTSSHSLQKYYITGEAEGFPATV

| Compound | Potency | activation |
| --- | --- | --- |
| COC(=O)N/N=C/c1c[n+]([O-])c2ccccc2[n+]1[O-] | inactive |  |
| CCc1ccc(CC)cc1 | inactive |  |
| C/C=C(\C)C=O | inactive |  |
| CC(C)(O)c1ccc(C(C)(C)O)cc1 | inactive |  |
| CC(C)(C)C(=O)NCCCC(=O)O | inactive |  |
| CNC(C)=O | inactive |  |
| CCCCCCCOC(C)=O | inactive |  |
| Nc1ccc(C(=O)NCC(=O)O)cc1 | inactive |  |
| CCC(=O)OCCOc1ccccc1 | inactive |  |
| CCCCCCCCCCCC(C)=O | inactive |  |
| CCCCc1ccc(Cl)cc1 | inactive |  |
| Nc1nc(Cl)cc(Cl)n1 | inactive |  |
| C[n+]1ccccc1/C=N/O | inactive |  |
| C=CCn1cc[n+](C)c1 | inactive |  |
| Cc1cc(C)c(N)c(Cl)c1 | inactive |  |
| CN(C)c1cc(NC(=O)CNC(C)(C)C)c(O)c2c1C[C@H]1C[C@H]3[C@H](N(C)C)C(=O)C(C(N)=O)=C(O)[C@@]3(O)C(=O)C1=C2O | inactive |  |
| CN(C)CCc1c[nH]c2ccc(CS(=O)(=O)N3CCCC3)cc12 | inactive |  |
| CCCc1ccc(O)c(OC)c1 | inactive |  |
| CCCC(=O)C(CC)Sc1ccoc1C (stereo not given) | inactive |  |
| N#Cc1cc(NC(=O)C(=O)O)c(Cl)c(NC(=O)C(=O)O)c1 | inactive |  |

| Compound | Potency | activation |
| --- | --- | --- |
| CCOC(=O)c1ccc(N(C)C)cc1 | inactive |  |
| C[Si](C)(C)O[Si](O)(O)O | inactive |  |
| Clc1cc(Cl)c(Cl)c(Cl)c1Cl | inactive |  |
| CC(C)c1cc(C(C)C)cc(C(C)C)c1 | inactive |  |
| C[C@@H]1NC(=O)[C@@H](N)CNC(=O)[C@H](C2CCNC(N)=N2)NC(=O)/C(=C/NC(N)=O)NC(=O)[C@H](CNC(=O)C[C@@H](N)CCCN)NC1=O (stereo not given in full) |  | 1.04% [at 0.349 µM] (inactive) |
| Cc1cc2c(cc1CC(=O)c1sccc1S(=O)(=O)Nc1onc(C)c1Cl)OCO2 | inactive |  |
| O=P(O)(O)C(O)(Cc1cccnc1)P(=O)(O)O | inactive |  |
| Cc1ccc2cccnc2c1 | inactive |  |
| CC(O)CCCCn1c(=O)c2c(ncn2C)n(C)c1=O (stereo not given) | inactive |  |
| CCCCN(CCCC)CCCCCCN(CCCC)CCCC | inactive |  |
| CC[C@@]1(c2ccccc2)NC(=O)N(C)C1=O | inactive |  |
| N#Cc1ccccc1C#N | inactive |  |
| O=C(OOC(=O)c1ccccc1)c1ccccc1 | inactive |  |
| CC(C)=CCC/C(C)=C\C#N | inactive |  |
| O=C(O)Cc1c(Cl)ccc(Cl)c1Cl | inactive |  |
| NNC(=O)CCCCC(=O)NN | inactive |  |
| Cc1ccccc1C#N | inactive |  |
| CCCCS | inactive |  |
| Clc1ccc2c(c1)Nc1ccccc1S2 | inactive |  |
| C/C(Cl)=C/CCl | inactive |  |

Reference: PubChem BioAssay (Tox21)
